# Data from article PMC11062922 (Nature Chemical Biology, 2023).
# Where two headings read alike, the source gives them in different places.
# Key:
# Set-up in all cases: species or system human, MV4-11 + K-562 + COLO205 + SK-N-BE2 + OVCAR-8
# ADRBK1 = settings: read-out: apparent Kd; compound concentrations:100 nM and 1000 nM (sheet 'Samples'); n = 1
# AGPS = settings: read-out: apparent Kd; compound concentrations:100 nM and 1000 nM (sheet 'Samples'); n = 1
# AKT1 = settings: read-out: apparent Kd; compound concentrations:100 nM and 1000 nM (sheet 'Samples'); n = 1
# AKT2 = settings: read-out: apparent Kd; compound concentrations:100 nM and 1000 nM (sheet 'Samples'); n = 1
# AKT3 = settings: read-out: apparent Kd; compound concentrations:100 nM and 1000 nM (sheet 'Samples'); n = 1
# CDK16 = settings: read-out: apparent Kd; compound concentrations:100 nM and 1000 nM (sheet 'Samples'); n = 1
# CDK17 = settings: read-out: apparent Kd; compound concentrations:100 nM and 1000 nM (sheet 'Samples'); n = 1
# DJA1 = test system: T1, DJA1; settings: read-out: apparent Kd; compound concentrations:100 nM and 1000 nM (sheet 'Samples'); n = 1
# T1 construct: gene DNAJA1
# FLT3 = settings: read-out: apparent Kd; compound concentrations:100 nM and 1000 nM (sheet 'Samples'); n = 1
# ILK = settings: read-out: apparent Kd; compound concentrations:100 nM and 1000 nM (sheet 'Samples'); n = 1
# MAP2K1 = settings: read-out: apparent Kd, n = 1
# MAP2K2 = settings: read-out: apparent Kd; compound concentrations:100 nM and 1000 nM (sheet 'Samples'); n = 1
# NNT = settings: read-out: apparent Kd; compound concentrations:100 nM and 1000 nM (sheet 'Samples'); n = 1
# NQO1 = settings: read-out: apparent Kd; compound concentrations:100 nM and 1000 nM (sheet 'Samples'); n = 1
# PDGFRB = settings: read-out: apparent Kd; compound concentrations:100 nM and 1000 nM (sheet 'Samples'); n = 1
# PIP4K2C = settings: read-out: apparent Kd; compound concentrations:100 nM and 1000 nM (sheet 'Samples'); n = 1
# PRKAG1 = settings: read-out: apparent Kd; compound concentrations:100 nM and 1000 nM (sheet 'Samples'); n = 1
# PRKAG2 = settings: read-out: apparent Kd; compound concentrations:100 nM and 1000 nM (sheet 'Samples'); n = 1
# PYGL = settings: read-out: apparent Kd; compound concentrations:100 nM and 1000 nM (sheet 'Samples'); n = 1
# RIOK2 = settings: read-out: apparent Kd; compound concentrations:100 nM and 1000 nM (sheet 'Samples'); n = 1
# STK26 = settings: read-out: apparent Kd; compound concentrations:100 nM and 1000 nM (sheet 'Samples'); n = 1
# VDAC3 = settings: read-out: apparent Kd; compound concentrations:100 nM and 1000 nM (sheet 'Samples'); n = 1
# ADK = settings: read-out: apparent Kd; compound concentrations:100 nM and 1000 nM (sheet 'Samples'); n = 1
# CAMK2B = settings: read-out: apparent Kd; compound concentrations:100 nM and 1000 nM (sheet 'Samples'); n = 1
# CAMK2D = settings: read-out: apparent Kd; compound concentrations:100 nM and 1000 nM (sheet 'Samples'); n = 1
# CSNK1G1 = settings: read-out: apparent Kd; compound concentrations:100 nM and 1000 nM (sheet 'Samples'); n = 1
# EIF2AK1 = settings: read-out: apparent Kd; compound concentrations:100 nM and 1000 nM (sheet 'Samples'); n = 1
# ERN2 = settings: read-out: apparent Kd; compound concentrations:100 nM and 1000 nM (sheet 'Samples'); n = 1
# FN3KRP = settings: read-out: apparent Kd; compound concentrations:100 nM and 1000 nM (sheet 'Samples'); n = 1
# FN3K = settings: read-out: apparent Kd; compound concentrations:100 nM and 1000 nM (sheet 'Samples'); n = 1
# ICK = settings: read-out: apparent Kd; compound concentrations:100 nM and 1000 nM (sheet 'Samples'); n = 1
# LATS1 = settings: read-out: apparent Kd; compound concentrations:100 nM and 1000 nM (sheet 'Samples'); n = 1
# MAPK3 = settings: read-out: apparent Kd; compound concentrations:100 nM and 1000 nM (sheet 'Samples'); n = 1
# NEK2 = settings: read-out: apparent Kd; compound concentrations:100 nM and 1000 nM (sheet 'Samples'); n = 1
# NQO2 = settings: read-out: apparent Kd; compound concentrations:100 nM and 1000 nM (sheet 'Samples'); n = 1
# NUAK1 = settings: read-out: apparent Kd; compound concentrations:100 nM and 1000 nM (sheet 'Samples'); n = 1
# PAK6 = settings: read-out: apparent Kd; compound concentrations:100 nM and 1000 nM (sheet 'Samples'); n = 1
# PBK = settings: read-out: apparent Kd; compound concentrations:100 nM and 1000 nM (sheet 'Samples'); n = 1
# PDXK = settings: read-out: apparent Kd; compound concentrations:100 nM and 1000 nM (sheet 'Samples'); n = 1
# PFKP = settings: read-out: apparent Kd; compound concentrations:100 nM and 1000 nM (sheet 'Samples'); n = 1
# PRKX;PRKY = settings: read-out: apparent Kd; compound concentrations:100 nM and 1000 nM (sheet 'Samples'); n = 1
# TESK1 = settings: read-out: apparent Kd; compound concentrations:100 nM and 1000 nM (sheet 'Samples'); n = 1
# TP53RK = settings: read-out: apparent Kd; compound concentrations:100 nM and 1000 nM (sheet 'Samples'); n = 1
structure (smiles),measurement,setting,value
NS(=O)(=O)c1ccc(Nc2ncc(-c3ccccc3)o2)cc1 [GW572399X],potency estimated from few doses,ADRBK1,1910 nM
same,potency estimated from few doses,AGPS,2050 nM
same,potency estimated from few doses,AKT1,1960 nM
same,potency estimated from few doses,AKT2,1970 nM
same,potency estimated from few doses,AKT3,1560 nM
same,potency estimated from few doses,CDK16,1760 nM
same,potency estimated from few doses,CDK17,2100 nM
same,potency estimated from few doses,DJA1,1310 nM
same,potency estimated from few doses,FLT3,164 nM
same,potency estimated from few doses,ILK,1870 nM
same,potency estimated from few doses,MAP2K1; compound concentrations:100 nM and 1000 nM (sheet 'Samples'),1420 nM
same,potency estimated from few doses,MAP2K2,1740 nM
same,potency estimated from few doses,NNT,1770 nM
same,potency estimated from few doses,NQO1,1900 nM
same,potency estimated from few doses,PDGFRB,1480 nM
same,potency estimated from few doses,PIP4K2C,2290 nM
same,potency estimated from few doses,PRKAG1,1790 nM
same,potency estimated from few doses,PRKAG2,1380 nM
same,potency estimated from few doses,PYGL,1900 nM
same,potency estimated from few doses,RIOK2,2160 nM
same,potency estimated from few doses,STK26,1400 nM
same,potency estimated from few doses,VDAC3,1580 nM
C[C@@H](c1ccccc1)[C@@H](C(=O)Nc1ccc(I)cc1F)N1C(=O)N[C@H](c2ccc(OC[C@H](O)CO)cc2)C1=O [RO5068760-000],potency estimated from few doses,ADK,1000 nM
same,potency estimated from few doses,CAMK2B,544 nM
same,potency estimated from few doses,CAMK2D,450 nM
same,potency estimated from few doses,CSNK1G1,2040 nM
same,potency estimated from few doses,EIF2AK1,1390 nM
same,potency estimated from few doses,ERN2,1170 nM
same,potency estimated from few doses,FN3KRP,959 nM
same,potency estimated from few doses,FN3K,1200 nM
same,potency estimated from few doses,ICK,1310 nM
same,potency estimated from few doses,LATS1,1760 nM
same,potency estimated from few doses,"MAP2K1; compound concentrations: 100 nM and 1000 nM (sheet 'Samples'), CATDS: 0.123510753631687",183 nM
same,potency estimated from few doses,MAP2K2,165 nM
same,potency estimated from few doses,MAPK3,1330 nM
same,potency estimated from few doses,NEK2,1570 nM
same,potency estimated from few doses,NQO2,787 nM
same,potency estimated from few doses,NUAK1,1920 nM
same,potency estimated from few doses,PAK6,1730 nM
same,potency estimated from few doses,PBK,2030 nM
same,potency estimated from few doses,PDXK,612 nM
same,potency estimated from few doses,PFKP,2220 nM
same,potency estimated from few doses,PRKX;PRKY,1130 nM
same,potency estimated from few doses,TESK1,543 nM
same,potency estimated from few doses,TP53RK,1620 nM
